# High-throughput results deposited in PubChem by several laboratories.
# IL1B cytotox = toxic to HUVEC cells under IL-1B stimulation; HUVEC cell count loss, Hoechst imaging, IL-1B stimulated; cell count reduction, % at 2 µM; actives 0.41% (n = 94,000); AID 845;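 active = cell count reduction more than 3 SD above the screen-wide mean, cut at about 70% in these data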
# ERa SRC1 inh = ER-alpha (human) coactivator binding inhibition | P03372 | TR-FRET ER-alpha LBD / SRC-1 peptide, estradiol-bound | inhibition, % at 25.6 µM | actives 1.7% (n = 86,000) | AID 629; in the data active = inhibition above about 50%
# IL1B NFkB inh = blocks IL-1B driven NFkB nuclear translocation in HUVEC cells. actives 0.43% (n = 94,000). HUVEC IL-1B NFkB p65 nuclear translocation imaging. inhibition, % at 2 µM;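 active = inhibition above about 30% together with a positive call from visual inspection of the well image, limit read from the data; inconclusive = inhibition above a set limit but visual check negative; inactive = inhibition not above a set limit, visual check negative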;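 also: nuclear over cytoplasmic p65 intensity ratio measured by imaging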
# ERb SRC1 inh = blocks coactivator binding to human estrogen receptor beta | Q92731 | TR-FRET ER-beta LBD / SRC1-Cy5 peptide binding; receptor agonist-loaded with 1 µM estradiol | inhibition, % at 25.6 µM | actives 1.3% (n = 86,000);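 active = compounds whose percent inhibition of the receptor-coactivator binding signal exceeds about 50% in the single-dose screen, limit read from the data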
# Target sequence (Q92731 whole entry, looked up, the tested form may be a part): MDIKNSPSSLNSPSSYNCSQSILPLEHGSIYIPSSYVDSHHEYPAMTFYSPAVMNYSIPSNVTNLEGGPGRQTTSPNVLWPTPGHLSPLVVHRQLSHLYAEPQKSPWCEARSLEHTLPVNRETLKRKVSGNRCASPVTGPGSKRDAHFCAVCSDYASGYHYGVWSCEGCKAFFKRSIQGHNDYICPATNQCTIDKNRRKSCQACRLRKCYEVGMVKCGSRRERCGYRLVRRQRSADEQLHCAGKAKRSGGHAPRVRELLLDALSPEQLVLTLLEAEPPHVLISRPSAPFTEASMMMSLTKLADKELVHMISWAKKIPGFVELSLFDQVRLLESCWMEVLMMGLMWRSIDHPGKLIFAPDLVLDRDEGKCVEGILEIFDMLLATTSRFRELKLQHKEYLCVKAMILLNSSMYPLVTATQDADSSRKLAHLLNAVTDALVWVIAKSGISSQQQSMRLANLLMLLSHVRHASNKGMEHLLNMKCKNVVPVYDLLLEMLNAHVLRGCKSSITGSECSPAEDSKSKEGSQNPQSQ
# ERa SRC1 pot = enhances coactivator binding to human estrogen receptor alpha; TR-FRET ERalpha-LBD/SRC-Cy5 coactivator binding, 2 h; 100 = basal binding, no effect; AID 639; coactivator binding (% of control), % at 25.6 µM; actives 1.3% (n = 86,000); P03372; in the data active = activity above about 200%;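 also: binding measured in presence of low estradiol as agonist stimulus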
# IL1B NFkB pot = enhances IL-1B driven NFkB nuclear translocation; activation, % at 2 µM; actives 0.3% (n = 94,000); HUVEC IL-1B NFkB p65 nuclear translocation imaging;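 active = activation above 40%, about the mean plus 3 SD, also judged a hit on visual image review; inconclusive = activation above 40% but not a hit on visual review; inactive = activation not above 40% and no visual hit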;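 also: percent activation is computed from the nuclear over cytoplasmic p65 intensity ratio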
# A number is an active result; i = inactive; ? = inconclusive; nt = not tested or not shown; ! = not confirmed by another sample; [ ] = remark or other dose. In the library only some 3.6% were active in any assay of this set; here they are far more common.
SMILES,IL1B cytotox,ERa SRC1 inh,IL1B NFkB inh,ERb SRC1 inh,ERa SRC1 pot,IL1B NFkB pot
CC1CC(N(C(=O)c2ccco2)c2ccccc2)c2ccccc2N1 (stereo unspecified),i,i,i,i,i,i
Cc1cccc(C)c1OCC(=O)Nc1oc(-c2ccccc2)c(-c2ccccc2)c1C#N,i,i,49.2,i,i,i
CCOC(=O)c1[nH]c(C)c(C(=O)Nc2cc(OC)ccc2OC)c1C,79.6,i,30.4,i,i,i
Cc1cccc(NC(=O)Cn2nnc(-c3ccc(CN4CCCC4)cc3)n2)c1C,i,i,i,i,204[fluorescence artefact?],i
Cc1nc(-c2cccc(NS(=O)(=O)c3cccc4ccccc34)c2)cs1,i,i,i,i,i,i
Clc1ccc2nc(N3CCNCC3)nc(-c3ccccc3)c2c1,i,i,i,i,i,i
O=c1c2c3nc4ccccc4nc3n(CC3CCCO3)c2ncn1CCc1ccccc1 (stereo unspecified),nt,i,nt,i,i,nt
CC(C)CC(c1nnnn1Cc1ccccc1)N1CCC(C(N)=O)CC1 (stereo unspecified),i,i,i,i,210[fluorescence artefact?],58
COc1ccc(-c2cc(-c3ccc(OC)cc3)c(C#N)c(SC)n2)cc1,i,i,i,i,458[fluorescence artefact?],i
CCc1ccc(CCC(=O)Nc2nnc(CC)s2)o1,nt,i,nt,i,i,nt
O=C1c2ccccc2C(=O)C1c1ccnc2ccccc12,i,i,i,i,242,i
CCOc1cccc(NC(=O)C2CCCN(S(=O)(=O)c3ccc(-n4cnnn4)cc3)C2)c1 (stereo unspecified),i,i,i,i,237[fluorescence artefact?],i
Nc1c(C(=O)Nc2ccc(F)cc2)sc2nc(-c3ccco3)ccc12,i,67[fluorescence artefact?],i,64,i,i
COc1cccc2sc(NC(=O)c3ccc(S(=O)(=O)N4CCOCC4)cc3)nc12,i,i,i,i,i,i
Cc1nn(-c2ccccc2)c2sc(C(=O)OCN3C(=O)c4ccccc4C3=O)cc12,nt,59.7,nt,i,i,nt
CCc1c(C)nc(Nc2nc(C)c3cc(OC)ccc3n2)[nH]c1=O,i,i,i,i,i,i
COc1nc(-c2ccccc2)ccc1-c1noc(-c2ccco2)n1,i,i,i,i,229,i
CCOC(=O)c1cc(C#N)c(N)nc1C,i,i,i,i,i,i
Cc1ccc(-c2cc3nc(-c4ccccc4)cc(N4CCC5(CC4)OCCO5)n3n2)cc1,i,i,i,i,283.7[fluorescence artefact?],i
O=C(Cn1nnc2ccccc21)NCc1ccccc1,i,i,i,i,i,i
Cc1cnc(C(=O)OCC(=O)NC2CCCCC2)cn1,i,i,i,i,i,i
Cc1cc(S(=O)(=O)Nc2ccccc2C(=O)O)ccc1Cl,i,i,i,i,i,i
COc1cc(C(=O)OCC(=O)Nc2c(F)c(F)c(F)c(F)c2F)cc(OC)c1OC,i,58,i,i,i,i
COc1ccc(-c2nc(C(N)=O)c3[nH]c(=O)n(-c4cccc(Cl)c4)c3n2)cc1OC,nt,84,nt,i,i,nt
O=C(NCC1CCCO1)c1cc(-c2ccco2)nc2ccccc12 (stereo unspecified),i,69.0[fluorescence artefact?],i,74.9[fluorescence artefact?],i,i
SMILES,IL1B cytotox,ERa SRC1 inh,IL1B NFkB inh,ERb SRC1 inh,ERa SRC1 pot,IL1B NFkB pot
c1csc(Cn2c(-c3cccs3)nc3ccccc32)c1,i,i,i,i,i,i
c1ccc(-c2noc(-c3ccc4c(c3)OCO4)n2)nc1,nt,61.6[fluorescence artefact?],nt,56.7,i,nt
COc1ccc(C=NCCC2(O)CC(C)N(C)CC2C)cc1 (stereo unspecified),i,i,40,i,i,i
COc1ccc(C2OC(=O)CC2C(=O)N2CCN(c3cc(Cl)ccc3C)CC2)cc1OC (stereo unspecified),nt,i,nt,i,i,nt
O=C1N2CCSC2=NC1(NS(=O)(=O)c1ccccc1)C(F)(F)F (stereo unspecified),i,i,i,i,i,i
CCCC(c1nnnn1Cc1ccccc1)N1CCC(C(N)=O)CC1 (stereo unspecified),i,i,i,i,i,i
COc1ccc(CCSc2nnc(C3CCCCC3)n2N)cc1,i,i,i,i,i,i
C=C(C)c1cccc(C(C)(C)NC(=O)N2CCCC2)c1,i,i,i,i,i,i
O=C(CSc1ccc(Cl)cc1)c1ccco1,i,80.4[fluorescence artefact?],i,80.6,i,i
CCOc1cc2c(cc1C(C)(C)C)NC(=O)CS2,i,i,i,i,i,i
Cc1ccc(NC(=O)COc2ccc3oc4c(c3c2)CCCC4)nc1,80,i,i,i,i,i
CCOC(=O)c1c(NC(=O)CSc2nnc(C)s2)sc2c1CCN(C)C2,i,85[fluorescence artefact?],i,i,i,i
CCN(CC)S(=O)(=O)c1ccc2c(c1)nc(SCC(=O)N1CCOCC1)n2-c1ccccc1OC,i,nt,i,nt,nt,i
CCCCC1CC1C(=O)Nc1ccc(OC)c(OC)c1 (stereo unspecified),nt,i,nt,i,i,nt
C=C(C)c1ccc(C(C)(C)NC(=O)N2CCN(C)CC2)cc1,i,i,i,i,537[fluorescence artefact?],i
O=C(CSc1nnc(-c2ccncc2)n1-c1ccc(F)cc1)NC(=O)NCc1ccco1,i,68.0[fluorescence artefact?],i,54.6[fluorescence artefact?],i,i
O=S(=O)(NC1CCCCCCC1)c1cccs1,i,i,i,i,i,i
CON(C)c1nc(OCCNC(=O)OCc2ccc(Cl)cc2Cl)nc(N(C)C)n1,i,nt,i,nt,nt,i
COc1ccc(N(CC(=O)NCc2cccs2)S(=O)(=O)c2cccnc2)cc1,i,i,i,i,i,i
O=C1C(c2ccc(F)cc2)N(C2CCCCC2)C(=O)CN1C1CCCC1 (stereo unspecified),i,i,i,i,i,128.4
COc1ccc(C)cc1NC(=O)c1cc2c(C)nc3ccccc3c2o1,nt,66.2[fluorescence artefact?],nt,57.7[fluorescence artefact?],204.0[fluorescence artefact?],nt
COc1ccccc1/C=c1\sc2nc(-c3ccco3)nn2c1=O,i,74.2,i,67.5[fluorescence artefact?],i,i
Cc1ccc(-n2c(C)nc3oc4ccccc4c(=O)c3c2=O)cc1,i,91[fluorescence artefact?],i,94[fluorescence artefact?],i,i
CCOC(=O)c1ccc(NC(=O)COc2cc(=O)n(CC)c3ccccc23)cc1,i,i,i,i,890.2[fluorescence artefact?],i
O=S(=O)(c1cccc(-c2nc3ccccc3s2)c1)N1CCOCC1,i,i,i,68,i,i
SMILES,IL1B cytotox,ERa SRC1 inh,IL1B NFkB inh,ERb SRC1 inh,ERa SRC1 pot,IL1B NFkB pot
CCc1ccc2nc(Nc3nc(COC)cc(=O)[nH]3)nc(C)c2c1,i,nt,i,nt,nt,i
CCOc1ccc(OCC(=O)c2c(O)c3ccccc3oc2=O)cc1,i,i,i,i,i,i
COc1ccccc1NC=C1C(=O)OC(C)(C)OC1=O,i,i,91,i,i,i
COc1ccc(OCC(=O)c2c(O)c3ccccc3oc2=O)cc1,94,i,i,i,i,i
c1cncc(-c2nc(Oc3ccc(-c4nnco4)cc3)c3c4c(sc3n2)CCCC4)c1,nt,i,nt,i,258[fluorescence artefact?],nt
CCOC(=O)Cn1c(=O)oc2cc(S(=O)(=O)NCCc3ccc(OCC)c(OCC)c3)ccc21,i,i,i,i,i,i
CC(C)(C)c1cc(NC(=O)CCSc2nnc3ccccn23)cc(C(C)(C)C)c1,i,i,i,i,i,i
CSc1nc(N)nc(SCC(=O)C23CC4CC(CC(C4)C2)C3)c1C#N,i,nt,i,nt,nt,i
Cn1c(=O)c(NCCc2ccccc2)c2c3c(cccc31)C(=O)c1ccccc1-2,i,i,i,i,i,i
